Tests used:
Assay in all cases: DAPPL (digital affinity profiling via proximity ligation, sequencing); 10 mM Tris-HCl pH 7.5, 50 mM NaCl, 1 mM DTT, 4% glycerol, room temperature, 30 min; GST-TFs on glutathione beads, 16-mer random dsDNA library, 0.1% formaldehyde crosslink after washing; high values mean tight binding
FLI1 = molecular target: T1, FLI1 (Homo sapiens, UniProt Q01543 1-452); details: protein: recombinant; tags: N-terminal GST; dsDNA, one strand shown
T1 sequence: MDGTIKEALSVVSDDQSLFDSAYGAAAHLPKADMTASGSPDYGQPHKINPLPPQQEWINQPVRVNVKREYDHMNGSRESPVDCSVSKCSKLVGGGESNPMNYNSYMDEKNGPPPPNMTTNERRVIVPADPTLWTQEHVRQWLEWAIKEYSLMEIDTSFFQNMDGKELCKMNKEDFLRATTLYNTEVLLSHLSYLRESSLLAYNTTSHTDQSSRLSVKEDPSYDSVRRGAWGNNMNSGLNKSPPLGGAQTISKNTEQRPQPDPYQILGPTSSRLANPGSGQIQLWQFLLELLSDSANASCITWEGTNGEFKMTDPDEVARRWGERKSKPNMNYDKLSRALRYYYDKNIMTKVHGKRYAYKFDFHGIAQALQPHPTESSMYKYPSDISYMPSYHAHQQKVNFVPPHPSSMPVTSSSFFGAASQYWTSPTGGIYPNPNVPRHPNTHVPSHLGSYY
Procedure, shortened: (§1)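 Pools were built from human transcription factors expressed in yeast as GST fusions, captured on glutathione beads and DNA-barcoded, along with a tag-only sample. Incubation with 200 nmole of a 16-mer random double-stranded DNA library lasted 30 min at room temperature in Tris/NaCl/DTT/glycerol buffer, and was followed by washing, 0.1% formaldehyde crosslinking, proximity ligation, PCR amplification and Illumina NextSeq500 sequencing. Binding signal is the quotient of each hexamer's read frequency for a factor and its frequency for the tag-only sample.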

ELK1 = molecular target: T2, ELK1 (Homo sapiens, UniProt P19419 1-428); details: protein: recombinant; tags: N-terminal GST; dsDNA, one strand shown
T2 sequence: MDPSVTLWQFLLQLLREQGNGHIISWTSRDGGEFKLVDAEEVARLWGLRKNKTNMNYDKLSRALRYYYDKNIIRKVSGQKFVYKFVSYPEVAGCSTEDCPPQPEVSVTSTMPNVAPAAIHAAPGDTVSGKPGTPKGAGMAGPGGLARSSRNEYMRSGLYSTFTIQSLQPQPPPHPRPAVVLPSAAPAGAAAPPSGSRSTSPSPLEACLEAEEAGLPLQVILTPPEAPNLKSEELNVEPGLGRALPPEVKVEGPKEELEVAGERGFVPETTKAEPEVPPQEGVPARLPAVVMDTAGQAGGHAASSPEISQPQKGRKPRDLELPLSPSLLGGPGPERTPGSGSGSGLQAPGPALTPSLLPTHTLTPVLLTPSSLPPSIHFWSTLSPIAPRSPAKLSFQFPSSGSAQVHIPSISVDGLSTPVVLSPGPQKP
Procedure, shortened: as §1

GABPA = molecular target: T3, GABPA (Homo sapiens, UniProt Q06546 1-454); details: protein: recombinant; tags: N-terminal GST; dsDNA, one strand shown
T3 sequence: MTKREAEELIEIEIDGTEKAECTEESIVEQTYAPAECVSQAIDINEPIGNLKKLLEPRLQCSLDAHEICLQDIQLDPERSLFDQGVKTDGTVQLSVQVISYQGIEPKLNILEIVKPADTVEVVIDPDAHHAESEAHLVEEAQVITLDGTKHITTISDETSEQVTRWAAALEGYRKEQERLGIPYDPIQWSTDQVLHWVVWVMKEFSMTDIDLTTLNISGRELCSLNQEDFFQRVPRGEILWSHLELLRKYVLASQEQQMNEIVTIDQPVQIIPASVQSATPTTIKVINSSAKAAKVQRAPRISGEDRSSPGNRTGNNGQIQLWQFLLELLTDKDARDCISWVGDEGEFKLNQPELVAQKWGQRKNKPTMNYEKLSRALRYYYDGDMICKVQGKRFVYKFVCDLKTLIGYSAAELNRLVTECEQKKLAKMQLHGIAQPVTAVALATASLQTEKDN
Procedure, shortened: as §1

ERG = molecular target: T4, ERG (Homo sapiens, UniProt P11308 1-479); details: protein: recombinant; tags: N-terminal GST; dsDNA, one strand shown
T4 sequence: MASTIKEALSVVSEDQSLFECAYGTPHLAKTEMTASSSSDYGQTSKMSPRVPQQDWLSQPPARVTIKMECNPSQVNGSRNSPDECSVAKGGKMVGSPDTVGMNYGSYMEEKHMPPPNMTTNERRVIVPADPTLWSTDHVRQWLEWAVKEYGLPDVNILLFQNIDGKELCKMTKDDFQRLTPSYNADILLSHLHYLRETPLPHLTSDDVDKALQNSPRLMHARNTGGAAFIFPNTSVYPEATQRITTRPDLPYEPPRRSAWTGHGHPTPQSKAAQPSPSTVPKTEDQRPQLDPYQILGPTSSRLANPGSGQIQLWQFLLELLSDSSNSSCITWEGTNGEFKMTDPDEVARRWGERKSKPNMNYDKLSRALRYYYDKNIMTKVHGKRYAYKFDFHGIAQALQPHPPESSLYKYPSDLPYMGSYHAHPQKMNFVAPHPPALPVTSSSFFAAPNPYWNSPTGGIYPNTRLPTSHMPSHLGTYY
Procedure, shortened: as §1

ELF1 = ELF1 (Homo sapiens, UniProt P32519 1-619); details: protein: recombinant; tags: N-terminal GST; dsDNA, one strand shown
Procedure, shortened: as §1

EHF = molecular target: T5, EHF (Homo sapiens, UniProt Q9NZC4 1-300); details: protein: recombinant; tags: N-terminal GST; dsDNA, one strand shown
T5 sequence: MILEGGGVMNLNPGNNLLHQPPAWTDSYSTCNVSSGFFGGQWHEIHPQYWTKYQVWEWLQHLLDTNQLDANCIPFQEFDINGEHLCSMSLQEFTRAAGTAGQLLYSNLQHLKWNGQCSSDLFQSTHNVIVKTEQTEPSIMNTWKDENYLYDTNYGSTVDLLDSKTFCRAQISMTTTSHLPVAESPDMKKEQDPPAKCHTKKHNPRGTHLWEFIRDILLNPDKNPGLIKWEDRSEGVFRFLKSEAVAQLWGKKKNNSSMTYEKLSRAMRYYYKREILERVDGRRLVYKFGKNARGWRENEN
Procedure, shortened: as §1

SPI1 = SPI1 (Homo sapiens, UniProt P17947 1-270); details: protein: recombinant; tags: N-terminal GST; dsDNA, one strand shown
Procedure, shortened: as §1

SPIB = SPIB (Homo sapiens, UniProt Q01892 1-262); details: protein: recombinant; tags: N-terminal GST; dsDNA, one strand shown
Procedure, shortened: as §1

ELK3 = molecular target: T6, ELK3 (Homo sapiens, UniProt P41970 1-407); details: protein: recombinant; tags: N-terminal GST; dsDNA, one strand shown
T6 sequence: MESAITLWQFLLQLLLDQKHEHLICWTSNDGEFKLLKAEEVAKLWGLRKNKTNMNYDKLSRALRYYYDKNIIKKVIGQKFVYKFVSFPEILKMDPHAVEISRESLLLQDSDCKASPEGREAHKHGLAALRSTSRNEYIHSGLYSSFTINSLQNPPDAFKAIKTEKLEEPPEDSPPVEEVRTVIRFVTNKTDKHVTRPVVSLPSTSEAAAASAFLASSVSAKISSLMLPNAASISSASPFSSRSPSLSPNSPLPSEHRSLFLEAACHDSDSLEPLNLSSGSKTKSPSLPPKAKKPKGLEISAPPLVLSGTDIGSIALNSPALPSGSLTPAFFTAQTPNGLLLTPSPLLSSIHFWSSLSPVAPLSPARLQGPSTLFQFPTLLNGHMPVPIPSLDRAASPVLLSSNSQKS
Procedure, shortened: as §1

FEV = molecular target: T7, FEV (Homo sapiens, UniProt Q99581 1-238); details: protein: recombinant; tags: N-terminal GST; dsDNA, one strand shown
T7 sequence: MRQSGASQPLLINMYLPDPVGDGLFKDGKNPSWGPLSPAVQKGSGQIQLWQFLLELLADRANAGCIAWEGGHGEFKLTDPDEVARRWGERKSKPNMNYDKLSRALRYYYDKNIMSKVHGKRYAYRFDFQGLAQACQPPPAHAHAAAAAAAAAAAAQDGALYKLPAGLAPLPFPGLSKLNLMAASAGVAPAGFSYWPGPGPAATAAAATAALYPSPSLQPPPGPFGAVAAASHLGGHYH
Procedure, shortened: as §1

ETV5 = ETV5 (Homo sapiens, UniProt P41161 1-510); details: protein: recombinant; tags: N-terminal GST; dsDNA, one strand shown
Procedure, shortened: as §1

HSF1 = HSF1 (Homo sapiens, UniProt Q00613 1-529); details: protein: recombinant; tags: N-terminal GST; chain copies: 3; dsDNA, one strand shown
Procedure, shortened: as §1

SPIC = molecular target: T8, SPIC (Homo sapiens, UniProt Q8N5J4 1-248); details: protein: recombinant; tags: N-terminal GST; dsDNA, one strand shown
T8 sequence: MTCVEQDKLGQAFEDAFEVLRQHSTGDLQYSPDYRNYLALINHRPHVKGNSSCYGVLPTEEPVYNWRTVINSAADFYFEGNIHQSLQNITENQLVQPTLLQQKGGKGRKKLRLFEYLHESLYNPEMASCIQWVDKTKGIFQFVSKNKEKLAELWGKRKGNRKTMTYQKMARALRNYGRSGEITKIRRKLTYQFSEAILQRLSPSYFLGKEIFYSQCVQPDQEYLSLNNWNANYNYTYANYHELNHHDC
Procedure, shortened: as §1

ELF4 = ELF4 (Homo sapiens, UniProt Q99607 1-663); details: protein: recombinant; tags: N-terminal GST; dsDNA, one strand shown
Procedure, shortened: as §1

ELK4 = molecular target: T9, ELK4 (Homo sapiens, UniProt P28324-2 1-405); details: protein: recombinant; tags: N-terminal GST; dsDNA, one strand shown
T9 sequence: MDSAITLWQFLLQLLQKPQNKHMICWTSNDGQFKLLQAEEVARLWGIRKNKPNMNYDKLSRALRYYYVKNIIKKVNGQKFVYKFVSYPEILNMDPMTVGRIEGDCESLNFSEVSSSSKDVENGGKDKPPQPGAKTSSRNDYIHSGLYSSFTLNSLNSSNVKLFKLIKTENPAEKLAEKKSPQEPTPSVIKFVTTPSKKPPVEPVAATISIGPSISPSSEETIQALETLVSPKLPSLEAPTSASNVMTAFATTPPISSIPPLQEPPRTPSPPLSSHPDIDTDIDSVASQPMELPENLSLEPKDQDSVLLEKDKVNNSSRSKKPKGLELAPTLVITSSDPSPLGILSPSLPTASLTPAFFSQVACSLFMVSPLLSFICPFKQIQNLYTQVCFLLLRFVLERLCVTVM
Procedure, shortened: as §1

ETV2 = molecular target: T10, ETV2 (Homo sapiens, UniProt O00321 1-342); details: protein: recombinant; tags: N-terminal GST; dsDNA, one strand shown
T10 sequence: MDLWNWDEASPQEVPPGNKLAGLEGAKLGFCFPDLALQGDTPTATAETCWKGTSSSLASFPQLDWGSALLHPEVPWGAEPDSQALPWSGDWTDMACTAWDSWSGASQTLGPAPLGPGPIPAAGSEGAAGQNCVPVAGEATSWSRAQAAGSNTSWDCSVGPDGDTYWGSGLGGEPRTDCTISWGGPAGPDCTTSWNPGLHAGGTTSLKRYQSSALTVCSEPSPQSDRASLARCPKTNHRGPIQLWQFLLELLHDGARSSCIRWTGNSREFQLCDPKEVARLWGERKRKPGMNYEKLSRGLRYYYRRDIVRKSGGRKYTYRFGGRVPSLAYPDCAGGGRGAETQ
Procedure, shortened: as §1

ELF3 = molecular target: T11, ELF3 (Homo sapiens, UniProt P78545 1-371); details: protein: recombinant; tags: N-terminal GST; dsDNA, one strand shown
T11 sequence: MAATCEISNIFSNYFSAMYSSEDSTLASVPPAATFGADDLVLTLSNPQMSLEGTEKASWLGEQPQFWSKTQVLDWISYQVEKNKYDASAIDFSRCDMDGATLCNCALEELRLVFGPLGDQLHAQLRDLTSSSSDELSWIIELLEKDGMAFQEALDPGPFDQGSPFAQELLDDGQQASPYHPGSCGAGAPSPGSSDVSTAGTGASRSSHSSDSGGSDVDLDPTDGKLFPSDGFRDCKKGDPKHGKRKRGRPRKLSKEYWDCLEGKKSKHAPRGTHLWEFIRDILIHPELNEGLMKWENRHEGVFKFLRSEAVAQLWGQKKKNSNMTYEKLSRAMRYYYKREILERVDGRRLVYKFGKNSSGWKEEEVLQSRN
Procedure, shortened: as §1

CRX = CRX (Homo sapiens, UniProt O43186 1-299); details: protein: recombinant; tags: N-terminal GST; dsDNA, one strand shown
Procedure, shortened: as §1

ETV1 = ETV1 (Homo sapiens, UniProt P50549 1-477); details: protein: recombinant; tags: N-terminal GST; dsDNA, one strand shown
Procedure, shortened: as §1

Sequence of CRX (O43186 whole entry): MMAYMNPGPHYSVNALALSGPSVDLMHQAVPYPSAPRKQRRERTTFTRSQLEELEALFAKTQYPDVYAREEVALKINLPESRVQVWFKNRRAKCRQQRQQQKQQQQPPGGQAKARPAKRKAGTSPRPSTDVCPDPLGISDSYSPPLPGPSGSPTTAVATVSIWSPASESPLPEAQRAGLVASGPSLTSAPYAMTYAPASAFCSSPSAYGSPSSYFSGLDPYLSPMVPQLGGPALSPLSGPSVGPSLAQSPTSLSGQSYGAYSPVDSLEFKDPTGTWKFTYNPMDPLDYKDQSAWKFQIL
Sequence of ELF1 (P32519 whole entry): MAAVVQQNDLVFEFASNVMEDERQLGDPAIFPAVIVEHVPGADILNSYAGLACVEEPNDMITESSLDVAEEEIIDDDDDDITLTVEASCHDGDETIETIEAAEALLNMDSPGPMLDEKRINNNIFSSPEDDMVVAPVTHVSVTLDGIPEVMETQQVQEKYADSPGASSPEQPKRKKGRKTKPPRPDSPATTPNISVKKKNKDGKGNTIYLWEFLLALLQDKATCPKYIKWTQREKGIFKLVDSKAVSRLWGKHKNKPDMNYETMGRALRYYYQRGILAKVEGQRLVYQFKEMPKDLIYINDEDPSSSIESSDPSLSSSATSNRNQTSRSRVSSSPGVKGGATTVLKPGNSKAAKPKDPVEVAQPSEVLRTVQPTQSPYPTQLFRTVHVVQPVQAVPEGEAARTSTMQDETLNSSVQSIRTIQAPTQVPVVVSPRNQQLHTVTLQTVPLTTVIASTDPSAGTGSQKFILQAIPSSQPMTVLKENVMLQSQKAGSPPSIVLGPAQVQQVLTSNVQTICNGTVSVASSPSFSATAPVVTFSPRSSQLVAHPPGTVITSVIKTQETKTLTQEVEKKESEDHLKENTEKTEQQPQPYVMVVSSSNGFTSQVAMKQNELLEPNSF
Sequence of SPIB (Q01892 whole entry): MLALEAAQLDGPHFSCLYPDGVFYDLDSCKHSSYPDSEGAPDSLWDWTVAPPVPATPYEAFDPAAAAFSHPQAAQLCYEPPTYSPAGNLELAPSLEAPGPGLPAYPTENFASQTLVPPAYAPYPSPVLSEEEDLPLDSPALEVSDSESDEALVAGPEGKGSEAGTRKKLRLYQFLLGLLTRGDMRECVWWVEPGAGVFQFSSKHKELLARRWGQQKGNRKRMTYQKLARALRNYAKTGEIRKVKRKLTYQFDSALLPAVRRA
Sequence of HSF1 (Q00613 whole entry): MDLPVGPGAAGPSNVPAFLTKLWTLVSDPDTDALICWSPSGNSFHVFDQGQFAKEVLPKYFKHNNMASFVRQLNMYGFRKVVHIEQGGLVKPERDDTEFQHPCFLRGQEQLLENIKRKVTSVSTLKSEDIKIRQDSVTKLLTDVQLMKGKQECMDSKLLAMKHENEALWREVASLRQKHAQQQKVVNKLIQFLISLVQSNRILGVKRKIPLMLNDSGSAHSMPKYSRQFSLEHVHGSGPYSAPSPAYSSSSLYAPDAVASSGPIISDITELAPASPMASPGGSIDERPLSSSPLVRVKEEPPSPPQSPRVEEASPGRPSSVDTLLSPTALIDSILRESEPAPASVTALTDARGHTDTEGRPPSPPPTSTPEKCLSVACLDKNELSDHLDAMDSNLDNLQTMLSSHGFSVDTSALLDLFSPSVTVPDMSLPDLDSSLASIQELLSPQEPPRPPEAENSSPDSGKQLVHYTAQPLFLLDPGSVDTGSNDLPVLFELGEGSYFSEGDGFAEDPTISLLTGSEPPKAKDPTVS
Sequence of ETV1 (P50549 whole entry): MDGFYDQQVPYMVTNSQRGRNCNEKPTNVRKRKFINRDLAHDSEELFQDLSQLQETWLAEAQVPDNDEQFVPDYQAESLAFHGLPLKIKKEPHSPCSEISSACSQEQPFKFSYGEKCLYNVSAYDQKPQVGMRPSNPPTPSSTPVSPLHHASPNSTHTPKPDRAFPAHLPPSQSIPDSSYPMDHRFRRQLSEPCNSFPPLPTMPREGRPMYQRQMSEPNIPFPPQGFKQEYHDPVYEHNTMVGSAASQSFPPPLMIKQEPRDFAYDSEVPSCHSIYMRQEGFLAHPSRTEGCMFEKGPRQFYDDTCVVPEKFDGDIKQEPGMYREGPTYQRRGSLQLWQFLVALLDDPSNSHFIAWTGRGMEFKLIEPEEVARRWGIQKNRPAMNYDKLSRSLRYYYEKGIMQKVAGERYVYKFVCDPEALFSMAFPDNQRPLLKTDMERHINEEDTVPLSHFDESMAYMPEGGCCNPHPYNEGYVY
Sequence of ELF4 (Q99607 whole entry): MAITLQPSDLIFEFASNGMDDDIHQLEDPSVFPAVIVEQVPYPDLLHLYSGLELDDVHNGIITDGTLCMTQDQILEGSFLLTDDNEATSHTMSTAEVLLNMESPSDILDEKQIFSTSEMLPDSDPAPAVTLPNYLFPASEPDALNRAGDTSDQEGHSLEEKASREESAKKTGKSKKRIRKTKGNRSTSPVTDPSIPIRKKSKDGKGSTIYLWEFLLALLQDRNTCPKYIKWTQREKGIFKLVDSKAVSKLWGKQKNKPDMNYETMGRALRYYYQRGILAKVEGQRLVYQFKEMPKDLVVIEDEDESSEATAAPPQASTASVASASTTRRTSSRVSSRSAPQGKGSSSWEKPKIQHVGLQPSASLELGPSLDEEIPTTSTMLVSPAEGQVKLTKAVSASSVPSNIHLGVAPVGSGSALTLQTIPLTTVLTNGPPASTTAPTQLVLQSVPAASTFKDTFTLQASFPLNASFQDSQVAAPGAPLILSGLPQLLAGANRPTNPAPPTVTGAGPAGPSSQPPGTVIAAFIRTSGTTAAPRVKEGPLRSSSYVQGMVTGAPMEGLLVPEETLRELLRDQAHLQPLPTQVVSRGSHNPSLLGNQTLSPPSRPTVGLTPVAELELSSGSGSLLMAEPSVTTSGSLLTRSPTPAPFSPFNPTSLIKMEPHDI
Sequence of ETV5 (P41161 whole entry): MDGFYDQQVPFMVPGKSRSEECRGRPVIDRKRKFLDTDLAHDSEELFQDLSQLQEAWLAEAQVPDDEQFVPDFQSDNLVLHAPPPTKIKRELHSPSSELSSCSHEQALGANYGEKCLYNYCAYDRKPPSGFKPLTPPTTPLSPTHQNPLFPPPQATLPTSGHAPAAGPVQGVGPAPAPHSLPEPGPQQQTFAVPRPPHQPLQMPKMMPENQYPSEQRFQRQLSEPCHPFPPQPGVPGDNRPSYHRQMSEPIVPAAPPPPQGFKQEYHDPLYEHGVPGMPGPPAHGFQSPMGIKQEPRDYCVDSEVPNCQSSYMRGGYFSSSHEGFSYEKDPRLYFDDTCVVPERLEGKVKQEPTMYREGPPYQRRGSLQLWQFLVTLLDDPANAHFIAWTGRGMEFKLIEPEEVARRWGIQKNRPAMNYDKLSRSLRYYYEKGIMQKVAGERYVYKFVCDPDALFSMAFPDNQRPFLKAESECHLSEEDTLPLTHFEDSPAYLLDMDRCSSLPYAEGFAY

Sequence: CCTCAT
- binding signal (FLI1): 1.35 fold enrichment (6-mer frequency, TF over GST control)
- binding signal (ELK1): 1.3 fold enrichment (6-mer frequency, TF over GST control)
- binding signal (GABPA): 1.34 fold enrichment (6-mer frequency, TF over GST control)
- binding signal (ERG): 1.34 fold enrichment (6-mer frequency, TF over GST control)
- binding signal (ELF1): 1.35 fold enrichment (6-mer frequency, TF over GST control)
- binding signal (EHF): 1.39 fold enrichment (6-mer frequency, TF over GST control)
- binding signal (SPI1): 1.67 fold enrichment (6-mer frequency, TF over GST control)
- binding signal (SPIB): 1.33 fold enrichment (6-mer frequency, TF over GST control)
- binding signal (ELK3): 1.23 fold enrichment (6-mer frequency, TF over GST control)
- binding signal (FEV): 1.26 fold enrichment (6-mer frequency, TF over GST control)
- binding signal (ETV5): 1.31 fold enrichment (6-mer frequency, TF over GST control)
- binding signal (HSF1): 1.08 fold enrichment (6-mer frequency, TF over GST control)
- binding signal (SPIC): 1.45 fold enrichment (6-mer frequency, TF over GST control)
- binding signal (ELF4): 1.39 fold enrichment (6-mer frequency, TF over GST control)
- binding signal (ELK4): 1.3 fold enrichment (6-mer frequency, TF over GST control)
- binding signal (ETV2): 1.1 fold enrichment (6-mer frequency, TF over GST control)
- binding signal (ELF3): 1.27 fold enrichment (6-mer frequency, TF over GST control)
- binding signal (CRX): 1.1 fold enrichment (6-mer frequency, TF over GST control)
- binding signal (ETV1): 1.37 fold enrichment (6-mer frequency, TF over GST control)

Source: article PMC7862700, “An all-to-all approach to the identification of sequence-specific readers for epigenetic DNA modifications on cytosine”
